The record followed here is PubChem BioAssay (NCI).

Molecules are shown by their SMILES. This is part of a sample that, as a whole, favours compounds with a hit. Of some 83,000 tested, about 20% had one in any assay.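 Treatment: one concentration, 48 hours, 96-well format. Scoring: percent growth, with anything below 10 considered active.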 Calls of active or inactive are those of the source.

In the experiment the test system is HL-60(TB) leukemia. Nature of the experiment: NCI-60 one-dose screen, 48 h (100 = growth as untreated, 0 = no growth, -100 = all killed). As to conditions: 10 µM unless noted.
Consider `O=C(CCCCCCN1CC(=O)N2[C@@H](c3cc(F)cc(F)c3)c3[nH]c4ccccc4c3C[C@H]2C1=O)NO`, for which the growth was 16.2% (inactive).
The same measure for `CCOC(=O)c1c(NCC(=O)Nc2cccc([N+](=O)[O-])c2)sc(C(C)=O)c1C`: -18.4% (active).
In the case of `Cn1cc(-c2nnc(N)nc2-c2c[nH]c3ccc(F)cc23)c2cc(Br)ccc21` it was -20.7% (active).
In the case of `COc1cc2nc(Cl)nc(Nc3cccc(C4=Nc5c(N)nc(N)nc5NC(c5ccccc5)C4)c3)c2cc1OC` (stereo not drawn) it was 66.4% (inactive); in that of `c1ccc(CNc2ncnc3ccc(-c4cnc5[nH]ncc5c4)cc23)cc1`, 63.8% (inactive).
As for `NC1[C@H]2CN(c3cnc(C(=O)Nc4cc(F)cc5cccnc45)cn3)C[C@@H]12` (stereo partly drawn), the growth was 11.5% (inactive).
In the case of `COc1ccc(C(=O)CSc2nc3c(c(Nc4ccc(S(N)(=O)=O)cc4)n2)CCCC3)cc1` it was 101% (inactive).
For the compound `NC(=S)N/N=C(/C=C/c1cn(-c2ccccc2)nc1-c1ccc(Cl)cc1)c1cc2ccccc2oc1=O`, the growth was 43.9% (inactive).
In the case of `COc1cc2c3c(cc4c5c(ccc4c3c1OC)OCO5)N(CCN(C)C)C2=O` it was -17.1% (active); in that of `CN1CCN(CC#CCn2c3c(c4ccccc42)C[C@]2(C)[C@H]4CC=C5[C@@H]6CC(C)(C)CC[C@]6(C(=O)N6CCOCC6)CC[C@@]5(C)[C@]4(C)CC[C@H]2C3(C)C)CC1`, 16.2% (inactive); in that of `Cc1ccc2c(c1)C(=O)/C(=C/c1cccc(F)c1)S2`, 98.9% (inactive).
In the case of `NS(=O)(=O)Oc1ccc2nc(Nc3ccc(F)c(F)c3)ccc2c1` it was 71.3% (inactive).
For `Cc1cc(O)c(=O)cc2c1C[C@H]1CC(C)(C)/C=C/C[C@]3(C)Oc4cc(=O)c(O)cc(C)c4C[C@H]3C[C@H](O)[C@@]1(C)O2`, the growth was -31.8% (active).
In the case of `Nc1nc(-c2cccc([N+](=O)[O-])c2)c(N=Nc2ccccc2Cl)s1` it was 93.7% (inactive).
The same measure for `O=C(COc1ccc(/C=C2\C(=O)Nc3cc(Cl)ccc32)cc1)Nc1ccc(Cl)cc1`: 61% (inactive); for `NNC(=O)c1sc2nc(-c3cnccn3)cc(-c3cccs3)c2c1N`: 105% (inactive).
As to `CC1COc2c(N3CCN(C)CC3)c(F)cc3c(=O)c(C(=O)N/N=C/c4cc[nH]c4)cn1c23` (stereo not drawn), the growth is 20.3% (inactive).
The same measure for `C#C[C@]1(O)CC[C@H]2[C@@H]3CC=C4c5sc(Nc6ccncc6)nc5CC[C@]4(C)[C@H]3CC[C@@]21C`: -24% (active); for `Clc1ccc2c(NCCCN3CCOCC3)c3oc4ccc(Cl)cc4c3nc2c1`: 67.7% (inactive).
The same measure for `Cc1cn(-c2cc(NC(=O)c3cncc(C#Cc4cnc5ccc(O[C@@H]6CCOC6)nn45)c3)cc(C(F)(F)F)c2)cn1`: -32.6% (active).
The same measure for `CN1CCN(c2ccc(C(=O)Nc3cccc(-c4cn(-c5ccc(S(N)(=O)=O)cc5)nn4)c3)cc2C(F)(F)F)CC1`: 77% (inactive).
For the compound `O=C(N/N=C\c1ccc(Cl)cc1)c1ccc2nc(-c3ccc(Br)cc3)[nH]c2c1`, the growth is 41.5% (inactive).
In the case of `Fc1ccc(-c2cn3c(-c4c[nH]c5ccc(Br)cc45)csc3n2)cc1` it was 104% (inactive); in that of `NC(N)=Nc1ccc(Oc2cccc(Nc3ccc(Cl)cc3)c2)cn1`, -69.4% (active); in that of `N#Cc1c(-c2ccc(Br)cc2)cc(-c2c[nH]c3ccccc23)nc1N`, 28.8% (inactive).
The same measure for `CC1(C)[C@@H](O)CC[C@]2(C)[C@H]3CC[C@@H]4[C@H]5[C@H](C(=O)/C=C\c6ccncc6)CC[C@]5(O)CC[C@@]4(C)[C@]3(C)CC[C@@H]12`: 26.4% (inactive); for `Cc1cc2nc3c4cc(C#N)ccc4n(CCN(C)C)c3nc2cc1C`: -35.7% (active); for `CC(C)Sc1nc(Nc2ccc(S(N)(=O)=O)cc2)c(C#N)c(-c2ccc(F)cc2)n1`: 45.4% (inactive).
The same measure for `N#Cc1c(-c2ccccc2)cc(-c2c[nH]c3ccccc23)nc1-c1c[nH]c2ccccc12`: 104% (inactive).
For `CC(C)(C)Nc1nc2c(OCCc3ccccc3)cccn2c1-c1cccc(Oc2ccccc2)c1`, the growth was 0.841% (active).
`C[C@H](Nc1ncnc2ccc(-c3cnc(Cl)c(NS(C)(=O)=O)c3)cc12)c1ccccc1`: the growth was -17.6% (active).
With `[Cl][Ru].c1ccc(-c2cccc(-c3ccccn3)n2)nc1.c1ccc(-c2ccnc3c2ccc2c(-c4ccccc4)ccnc23)cc1`, the growth is -10.5% (active).
Regarding `CC1OC(O[C@@H]2C(O)C(CO)OC(O[C@H]3COC(O[C@H]4CC[C@]5(C)[C@H]6CC[C@]78OC[C@@]9(CC[C@](C)(C=O)C[C@H]97)[C@H](O)C[C@@]8(C)[C@]6(C)CC[C@H]5C4(C)C)[C@@H](OC4OC(CO)[C@@H](O)[C@@H](O)[C@@H]4O)[C@@H]3O)[C@H]2OC2OC[C@@H](O)[C@@H](O)[C@@H]2O)[C@@H](O)[C@@H](O)[C@H]1O` (stereo partly drawn), the growth was -60.5% (active).
